# Records with an inconclusive call do not appear. For some assays here: Potency and affinity values are given separately. Activity calls are given as the source filed them. Unless noted, how the calls were made is not given here.
# Legend:
# [1] = qHTS profiling of the MIPE4 collection as inhibitors of Plasmodium falciparum (3D7) proliferation (AID 743344);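 further: scaled between DMSO vehicle wells and 0.29 µM artemisinin as full inhibition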; settings: P. falciparum 3D7 in erythrocytes, SYBR Green DNA fluorescence, 72 h; at 28.5 µM
# In short: (§1)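 Erythrocytes infected with P. falciparum (0.3% parasitemia, 2.5% hematocrit) incubated with compounds 72 h at 37 C, 5% CO2. Lysis with saponin/Triton buffer containing SYBR Green I, overnight at room temperature in the dark; DNA fluorescence (485/535 nm) normalised to 0.29 uM artemisinin and DMSO.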
# [2] = qHTS profiling of the MIPE4 collection as inhibitors of Plasmodium falciparum (DD2) proliferation (AID 743345); settings: P. falciparum Dd2 in erythrocytes, SYBR Green DNA, 72 h; at 28.5 µM
# In short: as §1
# [3] = qHTS profiling of the MIPE4 collection as inhibitors of Plasmodium falciparum (DD2) proliferation (Rep 2) (AID 743346); settings: P. falciparum Dd2 in erythrocytes, SYBR Green DNA, 72 h; at 28.5 µM
# In short: as §1
# [4] = qHTS profiling of the MIPE4 collection as inhibitors of Plasmodium falciparum (HB3) proliferation (AID 743347);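 further: plate controls were DMSO vehicle wells for no effect and artemisinin wells for full effect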; settings: P. falciparum HB3 in erythrocytes, SYBR Green DNA, 72 h; at 28.5 µM
# In short: as §1
# [5] = Ebola virus entry assay, green fluorescence channel
# [6] = Ebola virus entry assay, blue channel fluorescence
# [7] = Ebola virus entry assay, ratio channel
# [8] = Ebola virus entry assay, green channel fluorescence
# [9] = Ebola virus entry assay, reporter ratio channel; Channel type: primary
# [10] = qHTS assay for measurement of the activity of small molecule inhibitors on Zika virus induced Caspase-3 activity in human iPSC derived neural progenitor cells (hNPCs) (AID 1224857; active means well fitted inhibition curve with a large enough effect; further: % of control where 0% means no effect; nearly all actives have a fitted effect of over 65% in size); settings: hNPCs ZIKV-induced caspase-3/7, Caspase-Glo luminescence, 6 h; series mostly up to 45.7 µM
# In short: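 Values are percent inhibition of virus-induced caspase-3/7 signal, scaled between uninfected cells and ZIKV-infected cells. Infection used 2 FFU/cell for 6 h after 1 h compound exposure.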
# [11] = qHTS assay for measurement of the activity of small molecule inhibitors on Zika virus induced Caspase-3 activity in human astrocytoma cells (AID 1224859; active means well fitted inhibition curve with a large enough effect;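 further: plate controls were ZIKV-infected untreated cells for no effect and uninfected cells for full effect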); settings: SNB-19 ZIKV-induced caspase-3/7, luminescence, 6 h; series mostly up to 45.7 µM
# In short: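 Compound added 1 h pre-infection; ZIKV 2 FFU/cell on SNB-19 cells, 6 h, 37 C/5% CO2. Caspase-Glo 3/7 luminescence; values as % inhibition of ZIKV-induced caspase activity.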
# [12] = Ebola virus entry assay, blue channel (ratio component)
# Wherever efficacy is given: 0% is about no effect.
structure (smiles),measurement,setting,value
CCOC(=O)Nc1ccc(NCc2ccc(F)cc2)nc1N,"parasite growth, % of DMSO control",[1],40.6%
same,"parasite growth remaining, % of DMSO control (lower = more inhibition)",[2],90%
same,"parasite growth, % of control (lower = inhibition)",[3],84.5%
same,"growth, % of control",[4],82.7%
same,efficacy,[5],25.7% (inactive)
same,outcome,[6],inactive
same,outcome,[7],inactive
same,outcome,[8],inactive
same,outcome,[9],inactive
CCCCC[C@H](O)C=C[C@H]1[C@H](O)CC(=O)[C@H]1CC=CCCCC(=O)O,efficacy,[5],75.7% (inactive)
same,AC50,[6],8.91 µM (active)
same,AC50,[7],7.08 µM (active)
same,AC50,[9],7.08 µM (active)
Nc1ccc(Cl)cc1C(=O)c1ccccc1F,efficacy,[5],-39% (inactive)
same,AC50,[6],31.6 µM (active)
same,outcome,[7],inactive
same,outcome,[8],inactive
same,AC50,[9],31.6 µM (active)
same,Potency,[10],inactive
same,outcome,[11],inactive
NC(N)=NC(=O)c1nc(Cl)c(N)nc1N,"parasite growth, % of DMSO control",[1],116%
same,"parasite growth remaining, % of DMSO control (lower = more inhibition)",[2],94%
same,"parasite growth, % of control (lower = inhibition)",[3],111%
same,"growth, % of control",[4],87.1%
same,efficacy,[5],-17.5% (inactive)
same,outcome,[6],inactive
same,outcome,[7],inactive
same,outcome,[8],inactive
same,outcome,[9],inactive
same,outcome,[12],inactive
O=C1NCN(c2ccccc2)C12CCN(CCCOc1ccc(F)cc1)CC2,efficacy,[5],-43.3% (inactive)
same,AC50,[6],3.16 µM (active)
same,AC50,[7],3.16 µM (active)
same,outcome,[8],inactive
same,AC50,[9],3.16 µM (active)
same,Potency,[10],inactive
same,outcome,[11],inactive
CCN1CCCC1CNC(=O)C(O)(c1ccccc1)c1ccccc1 (stereo not drawn),efficacy,[5],28.7% (inactive)
same,AC50,[6],15.8 µM (active)
same,AC50,[7],20 µM (active)
same,outcome,[8],inactive
same,AC50,[9],20 µM (active)
same,Potency,[10],inactive
same,outcome,[11],inactive
COc1cc(CC(C)N)cc2c1OCO2 (stereo not drawn),efficacy,[5],23.1% (inactive)
same,AC50,[6],35.5 µM (active)
same,outcome,[7],inactive
same,outcome,[8],inactive
same,AC50,[9],35.5 µM (active)
same,Potency,[10],inactive
same,outcome,[11],inactive
CN(C)CCc1c[nH]c2ccccc12,efficacy,[5],-12.4% (inactive)
same,AC50,[6],35.5 µM (active)
same,outcome,[7],inactive
same,outcome,[8],inactive
same,outcome,[9],inactive
same,Potency,[10],inactive
same,outcome,[11],inactive
CC1N=C(N)OC1c1ccccc1 (stereo not drawn),efficacy,[5],23.7% (inactive)
same,AC50,[6],31.6 µM (active)
same,outcome,[7],inactive
same,outcome,[8],inactive
same,AC50,[9],31.6 µM (active)
same,Potency,[10],inactive
same,outcome,[11],inactive
COc1ccc2c3c1O[C@H]1[C@@H](O)C=C[C@H]4[C@@H](C2)N(C)CC[C@@]341,efficacy,[5],44% (inactive)
same,AC50,[6],28.2 µM (active)
same,outcome,[7],inactive
same,outcome,[8],inactive
same,AC50,[9],31.6 µM (active)
same,Potency,[10],inactive
same,outcome,[11],inactive
CCCC(C)C1(CC)C(=O)N=C(S)NC1=O (stereo not drawn),efficacy,[5],15.1% (inactive)
same,outcome,[6],inactive
same,outcome,[7],inactive
same,outcome,[8],inactive
same,outcome,[9],inactive
same,Potency,[10],inactive
same,outcome,[11],inactive
O=C(CBr)Nc1ccc(Cl)cc1C(=O)c1ccccc1F,efficacy,[5],28% (inactive)
same,AC50,[6],17.8 µM (active)
same,AC50,[7],17.8 µM (active)
same,outcome,[8],inactive
same,AC50,[9],17.8 µM (active)
same,Potency,[10],inactive
same,outcome,[11],inactive
Clc1ccc(Cn2c(CN3CCCC3)nc3ccccc32)cc1,efficacy,[5],99.2% (inactive)
same,AC50,[6],28.2 µM (active)
same,AC50,[7],22.4 µM (active)
same,AC50,[9],22.4 µM (active)
CC(C)(C)OC(=O)c1ncn2c1[C@@H]1CCCN1C(=O)c1c(Br)cccc1-2,efficacy,[5],19.6% (inactive)
same,outcome,[6],inactive
same,outcome,[7],inactive
same,outcome,[8],inactive
same,outcome,[9],inactive
same,Potency,[10],inactive
same,outcome,[11],inactive
C=C1c2cccc(O)c2C(O)=C2C(=O)[C@]3(O)C(O)=C(C(N)=O)C(=O)[C@@H](N(C)C)[C@@H]3[C@@H](O)[C@H]12,efficacy,[5],38.3% (inactive)
same,AC50,[6],7.08 µM (active)
same,AC50,[7],6.31 µM (active)
same,AC50,[9],6.31 µM (active)
CCc1cc(OC)c(C[C@H](C)N)cc1OC,efficacy,[5],38.5% (inactive)
same,AC50,[6],22.4 µM (active)
same,AC50,[7],25.1 µM (active)
same,outcome,[8],inactive
same,AC50,[9],25.1 µM (active)
same,Potency,[10],inactive
same,outcome,[11],inactive
CCCS(=O)c1ccc2nc(NC(=O)OC)[nH]c2c1 (stereo not drawn),"parasite growth, % of DMSO control",[1],81.1%
same,"parasite growth remaining, % of DMSO control (lower = more inhibition)",[2],99.7%
same,"parasite growth, % of control (lower = inhibition)",[3],101%
same,"growth, % of control",[4],81.4%
same,efficacy,[5],23.9% (inactive)
same,outcome,[6],inactive
same,outcome,[7],inactive
same,outcome,[8],inactive
same,outcome,[9],inactive
same,outcome,[12],inactive
CC[C@]1(O)CC[C@H]2[C@@H]3CCC4=CCCC[C@@H]4[C@H]3CC[C@@]21C,efficacy,[5],22.6% (inactive)
same,AC50,[6],17.8 µM (active)
same,AC50,[7],15.8 µM (active)
same,outcome,[8],inactive
same,AC50,[9],15.8 µM (active)
same,Potency,[10],inactive
same,outcome,[11],inactive
Sc1ccccc1Cl,efficacy,[5],41.3% (inactive)
same,outcome,[6],inactive
same,outcome,[7],inactive
same,outcome,[8],inactive
same,outcome,[9],inactive
same,Potency,[10],inactive
same,outcome,[11],inactive
COc1ccc(OC)c(CC(C)N)c1 (stereo not drawn),efficacy,[5],40.3% (inactive)
same,AC50,[6],31.6 µM (active)
same,outcome,[7],inactive
same,outcome,[8],inactive
same,AC50,[9],31.6 µM (active)
same,Potency,[10],inactive
same,outcome,[11],inactive
CCCCCCOC(=O)NC(=N)c1ccc(NCc2nc3cc(C(=O)N(CCC(=O)OCC)c4ccccn4)ccc3n2C)cc1,efficacy,[5],128% (inactive)
same,AC50,[6],3.55 µM (active)
same,AC50,[7],3.16 µM (active)
same,AC50,[9],3.16 µM (active)
CN1CCC(=C2c3ccccc3CC(=O)c3sccc32)CC1,efficacy,[5],93.4% (inactive)
same,AC50,[6],31.6 µM (active)
same,AC50,[7],28.2 µM (active)
same,AC50,[9],28.2 µM (active)
CN1C(=O)CN=C(c2ccccc2)c2cc(Cl)ccc21,efficacy,[5],-37.3% (inactive)
same,AC50,[6],25.1 µM (active)
same,outcome,[7],inactive
same,outcome,[8],inactive
same,AC50,[9],35.5 µM (active)
same,Potency,[10],inactive
same,outcome,[11],inactive
CCCN(CCC)CCc1c[nH]c2ccccc12,efficacy,[5],39.8% (inactive)
same,AC50,[6],35.5 µM (active)
same,AC50,[7],31.6 µM (active)
same,outcome,[8],inactive
same,AC50,[9],31.6 µM (active)
same,Potency,[10],inactive
same,outcome,[11],inactive
O=C(NC(=O)c1c(F)cccc1F)Nc1cc(Cl)c(OC(F)(F)C(F)C(F)(F)F)cc1Cl (stereo not drawn),efficacy,[5],43.9% (inactive)
same,AC50,[6],17.8 µM (active)
same,AC50,[7],20 µM (active)
same,outcome,[8],inactive
same,AC50,[9],20 µM (active)
same,Potency,[10],inactive
same,outcome,[11],inactive
Cc1cccc(CN2CCN(C(c3ccccc3)c3ccc(Cl)cc3)CC2)c1 (stereo not drawn),efficacy,[5],38.6% (inactive)
same,AC50,[6],22.4 µM (active)
same,AC50,[7],22.4 µM (active)
same,AC50,[9],22.4 µM (active)
Cc1cccc(N(C)C(=S)Oc2ccc3c(c2)CCC3)c1,efficacy,[5],64.2% (inactive)
same,AC50,[6],39.8 µM (active)
same,outcome,[7],inactive
same,AC50,[9],39.8 µM (active)
N#C/C(=C1/SC[C@@H](c2ccc(Cl)cc2Cl)S1)n1ccnc1,efficacy,[5],68.3% (inactive)
same,AC50,[6],39.8 µM (active)
same,outcome,[7],inactive
same,AC50,[9],39.8 µM (active)
Cc1ccc(C(=O)Oc2ccc(C(O)CNC(C)(C)C)cc2OC(=O)c2ccc(C)cc2)cc1 (stereo not drawn),efficacy,[5],67.4% (inactive)
same,AC50,[6],3.98 µM (active)
same,AC50,[7],3.55 µM (active)
same,AC50,[9],3.55 µM (active)
C[C@@]12C(=O)OC(=O)[C@]1(C)C1CCC2O1,efficacy,[5],65.6% (inactive)
same,AC50,[6],5.62 µM (active)
same,AC50,[7],7.94 µM (active)
same,AC50,[9],7.94 µM (active)
